40 compounds from PubChem BioAssay (Tox21) can be followed below.

Inconclusive results are not listed. Values without a mark were called inactive. The source made the active and inactive calls. The call rests on the fitted dose curve; in most records, active means well fitted cell-killing curve with a large enough effect in the repeat runs; inconclusive means weak or mixed curves; inactive means no such curve, though single readings can be large or run the other way.
On the % scale 0 is the no-effect control and ±100 the full control effect.

This assay is described as follows: qHTS assay to identify small molecule antagonists of the androgen receptor (AR) signaling pathway - cell viability counter screen (AID 743033; further: nearly all actives have a fitted effect of over 45% in size). The following applies: AR-bla HEK293 viability, CellTiter-Glo luminescence, 16 h; series mostly up to 58.5 µM; activity change, negative = cytotoxicity: at the top concentration. An excerpt: National Center for Advancing Translational Sciences [NCATS]
NIH Chemical Genomics Center [NCGC]
U.S. Environmental Protection Agency [EPA]
National Institutes of Environmental Health Sciences [NIEHS]
National Toxicology Program [NTP]
U.S. Food and Drug Administration [FDA]
Androgen receptor (AR), a nuclear hormone receptor, plays a critical role in AR-dependent prostate cancer and other androgen related diseases. Endocrine disrupting chemicals (EDCs) and their interactions with steroid hormone receptors like AR may cause disruption of normal endocrine function as well as interfere with metabolic homeostasis, reproduction, developmental and behavioral functions. To identify the compounds that inhibit AR signaling, GeneBLAzer AR-UAS-bla-GripTite cell line (Invitrogen, Carlsbad, CA, USA) containing a beta-lactamase reporter gene under control of an Upstream Activator Sequence (UAS) stably integrated into HEK293 cells was used to screen the Tox21 10K compound library. The cytotoxicity of the Tox21 compound library against the AR-bla cell line was tested in parallel by measuring the cell viability using CellTiter-Glo assay in the same wells.
Tox21 Assay Protocol Summary:
AR-bla cells were dispensed at 2,000 cells/5 uL of assay medium per well into black wall/clear-bottom 1536-well plates using a Multidrop Combi (ThermoFisher Scientific, Waltham, MA) dispenser. After the assay plates were incubated at a 37C and 5% CO2 for 4 hr, 23 nL of compounds dissolved in DMSO, positive controls or DMSO only was transferred to the assay plate by a Pintool station (Kalypsys, San Diego, CA), followed by addition of 1 uL of agonist (R1881) in culture medium using a Bioraptr Flying Reagent Dispenser (FRD) workstation (Beckman Coulter, Indianapolis, IN, USA). The plates were incubated at a 37C and 5% CO2 for 16 h. After 1 uL of LiveBLAzerTM B/G FRET substrate was added using a Bioraptr FRD, the plates were incubated at room temperature for 2 h and fluorescence intensity was measured by an Envision plate reader (PerkinElmer, Shelton, CT). For cell viability readout that measures cytotoxicity, 4 ul/well of CellTiter-Glo reagent was added into the assay plates using a Bioraptr FRD. After 30 min incubation at room temperature, the luminescence intensity in the plates was measured using a ViewLux (PerkinElmer) plate reader.
(qHTS replaces the single test concentration by a dilution series.)
For `CNc1cnn(-c2cccc(C(F)(F)F)c2)c(=O)c1Cl`, the compound was classed as inactive.

As to `ClCCOCCCl`, the call was inactive.

Take `CCOc1ccc(N)cc1`: the compound was classed as inactive.

As to `Cl[C@H]1OCCO[C@@H]1Cl`, the compound was classed as inactive.

As to `Nc1nc(N)nc(NC2CC2)n1`, the outcome was inactive.

For `CN(C)C(=O)Cl`, the compound was called inactive.

Turning to `CCCCC(CC)C(=O)Cl` (stereo not given), the compound was classed as inactive.

Turning to `CNC(=O)Oc1cccc2ccccc12`, the outcome was inactive.

For `Cc1cccc(C)c1N`, the compound was classed as inactive.

Consider `CC(=O)C1CCOC1=O` (stereo not given), for which the “activity change, negative = cytotoxicity” value was 0.628% [at 78.9 µM].

Regarding `COC(C)(C)CCCC(C)C/C=C/C(C)=C/C(=O)OC(C)C` (stereo not given), the compound was classed as inactive.

As to `Clc1cnc(Oc2ccc(Oc3ncc(Cl)cc3Cl)cc2)c(Cl)c1`, the compound was called inactive.

For `Cc1ccccc1N`, the compound was called inactive.

As for `CSc1nnc(C(C)(C)C)c(=O)n1N`, the compound was called inactive.

Take `CNC(=O)O/N=C/C(C)(C)S(C)=O` (stereo not given): the compound was called inactive.

As for `N#Cc1cccc(C#N)c1`, the outcome was inactive.

`Cl/C=C/Cl`: the outcome was inactive.

Consider `C=CC(=O)OCCCCCC(C)C`, for which the result was inactive.

With `O=[N+]([O-])c1ccc(Cl)cc1`, the outcome was inactive.

`COP(=S)(OC)Oc1ccc(SC)c(C)c1`: the result was inactive.

As for `CCSC(=O)N1CCCCCC1`, the compound was called inactive.

Turning to `Cc1cccc(N)c1C`, the result was inactive.

As to `CN(C)NC(=O)CCC(=O)O`, the result was inactive.

Turning to `O=C(O)Cc1ccccc1`, the compound was classed as inactive.

`ClC(Cl)c1ccccc1`: the outcome was inactive.

As for `Cc1cc(O)ccc1Cl`, the call was inactive.

With `O=[N+]([O-])c1ccc(Cl)c(Cl)c1`, the outcome was inactive.

Regarding `O=C(O)COc1ccccc1`, the call was inactive.

Take `COc1nc(NC(C)C)nc(NC(C)C)n1`: the outcome was inactive.

Regarding `CNC(=O)O/N=C/C(C)(C)S(C)(=O)=O`, the compound was classed as inactive.

Take `CCCCCCCCCCCCCCCCCC(=O)O`: the result was inactive.

Take `CC(C)CCCCCCOC(=O)c1ccccc1C(=O)OCCCCCCC(C)C`: the compound was called inactive.

Regarding `C=CC(=O)OCC(CC)CCCC` (stereo not given), the compound was called inactive.

On to `CC(C)c1cccc(C(C)C)c1O`, for which the call was inactive.

With `OCC(O)CCl` (stereo not given), the call was inactive.

For the compound `Oc1c(Br)cc(Br)cc1Br`, the result was inactive.

For the compound `O=C(O)c1cc(Oc2ccc(C(F)(F)F)cc2Cl)ccc1[N+](=O)[O-]`, the outcome was inactive.

As to `Nc1cccc(Cl)c1`, the outcome was inactive.

Regarding `Nc1cc(Cl)cc(Cl)c1`, the call was inactive.

For the compound `CNC(=O)O/N=C(\SC)C(=O)N(C)C`, the “activity change, negative = cytotoxicity” value was 0.272% [at 78.9 µM].
